We go through five compounds from PubChem BioAssay (EPA / NIEHS).

Active and inactive are the calls of the source. Rule for the calls: active = hit-call score of the fitted dose curve at least 0.9, where 1 is the maximum; inactive = score below 0.9.

Experiment [1] is described as follows: ATG_CMV_CIS: Attagene CIS-FACTORIAL HepG2 Assay for human CMV (Internal Marker) (AID 2282928).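 Note: endpoint acts as a background internal control marker rather than a target.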 As to conditions: HepG2 CMV promoter reporter, transcription factor profiling; actives raise or lower the signal. A digest of the protocol: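 After transient transfection of HepG2 with reporter transcription units driven by cis-regulatory promoters, cells receive test chemical for 24 h. Labeled reporter amplicons, digested with HpaI, are sized and quantified by capillary electrophoresis against DMSO.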

Experiment [2] has as its target Aryl hydrocarbon receptor (Homo sapiens) (UniProt P35869). Briefly: ATG_Ahr_CIS: Attagene CIS-FACTORIAL HepG2 Assay for human Aryl Hydrocarbon Receptor (Ahr) (AID 2282930). As to conditions: HepG2 AhR cis-factorial reporter transcription; actives raise or lower the signal. A digest of the protocol:
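Read-out: reporter mRNA quantified by RT-PCR with fluorescent primer extension and capillary electrophoresis. Human HepG2 liver cells carried transfected cis-promoter reporter units and were exposed to chemical for 24 h; gain or loss fitted relative to DMSO.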

Experiment [3] is described as follows: ATG_AP_1_CIS: Attagene CIS-FACTORIAL HepG2 Assay for human Activator Protein 1 (AP-1) (AID 2282931). Conditions: HepG2 Attagene cis-factorial AP-1 reporter mRNA; actives raise or lower the signal. The essentials:
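Endogenous transcription-factor activity in human HepG2 liver cells is read through a cis-promoter reporter transcript, sampled 24 h after dosing. Detection uses RT-PCR with capillary electrophoresis; values come from bidirectional fitting relative to DMSO.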

Experiment [4] can be described thus: ATG_AP_2_CIS: Attagene CIS-FACTORIAL HepG2 Assay for human Activator Protein 2 (AP-2) (AID 2282932). Conditions: HepG2 AP-2 cis-reporter, Attagene transcription factor profiling; actives raise or lower the signal. The essentials:
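HepG2 cells transiently transfected with cis-element reporter units and exposed for 24 h. Reporter mRNA measured by RT-PCR, FAM labelling, HpaI digestion and capillary electrophoresis. Changes in either direction fitted relative to DMSO.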

A short description of experiment [5]: ATG_BRE_CIS: Attagene CIS-FACTORIAL HepG2 Assay for human Bone Morphogenetic Protein (BMP) Response Element (BRE) (AID 2282933). Conditions: HepG2 BMP response element reporter, Attagene transcription factor profiling; actives raise or lower the signal. A digest of the protocol: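 HepG2 cells transiently transfected with CIS reporter units (endogenous TF activity, BMP response element), dosed 24 h. Reporter mRNA quantified by RT-PCR, fluorescent labelling and capillary electrophoresis; bidirectional fit vs DMSO baseline.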

Experiment [6] concerns the target Retinoic acid receptor alpha (Homo sapiens) (UniProt P10276). The experiment can be described thus: ATG_DR5_RAR_CIS: Attagene CIS-FACTORIAL HepG2 Assay for human Retinoic Acid Receptor Alpha (RARE), DR5 submotif (AID 2282934). As to conditions: HepG2 Attagene cis-factorial RARE DR5 reporter, mRNA; actives raise or lower the signal. The essentials:
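Read-out: DR5-driven reporter transcript measured by RT-PCR, 6-FAM primer extension, HpaI digest and capillary electrophoresis. Human HepG2 liver cells carry transiently transfected cis-element reporter constructs; dosing lasts 24 h. Gain or loss of signal fitted against DMSO baseline.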

The target of experiment [7] is Transcription factor E2F1 (Homo sapiens) (UniProt Q01094). The experiment can be described thus: ATG_E2F_CIS: Attagene CIS-FACTORIAL HepG2 Assay for human E2F Transcription Factor 1 (AID 2282935). Conditions: HepG2 Attagene cis-reporter, E2F reporter RNA transcripts; actives raise or lower the signal. A digest of the protocol: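 Endogenous E2F1 activity read through cis-promoter reporter units transfected into HepG2. After 24 h compound treatment, reporter mRNA measured by RT-PCR, HpaI digestion and capillary electrophoresis. Bidirectional fit versus DMSO.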

Experiment [8] in a line: ATG_E_Box_CIS: Attagene CIS-FACTORIAL HepG2 Assay for human Enhancer Box (E-box) (AID 2282936). As to conditions: HepG2 E-box cis-reporter transcription, actives raise or lower the signal. A digest of the protocol: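 HepG2 cells transiently transfected with multiplexed cis-element reporter units, dosed 24 h; reporter mRNA quantified by RT-PCR, 6-FAM labelling, HpaI digestion and capillary electrophoresis. E-box (USF1) signal fitted bidirectionally vs DMSO.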

Experiment [9] in a line: ATG_Ets_CIS: Attagene CIS-FACTORIAL HepG2 Assay for human Erythroblast Transformation Specific (ETS) (AID 2282941). Conditions: HepG2 ETS cis-reporter transcription, actives raise or lower the signal. A digest of the protocol:
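Human HepG2 hepatoma cells were transiently transfected with promoter-driven reporter constructs and treated for 24 hours. Reporter transcripts were quantified by RT-PCR with fluorescent primer extension; bidirectional curve fitting used DMSO as reference.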

In experiment [10] the target is Hepatocyte nuclear factor 3-beta (Homo sapiens) (UniProt Q9Y261). Briefly: ATG_FoxA2_CIS: Attagene CIS-FACTORIAL HepG2 Assay for human Forkhead box A2 (FOXA2) (AID 2282942). Conditions: HepG2 cis-reporter transcription factor activity, 24 h; actives raise or lower the signal. The essentials:
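Endogenous transcription factor activity was read in HepG2 cells carrying transiently transfected cis-promoter reporter units. After 24 h dosing, reporter mRNA was quantified by RT-PCR and capillary electrophoresis, and values fitted bidirectionally versus DMSO.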

Experiment [11] in a line: ATG_FoxO_CIS: Attagene CIS-FACTORIAL HepG2 Assay for human Forkhead box O (FoxO) (AID 2282943). As to conditions: HepG2 Attagene cis-reporter, FoxO element, mRNA; actives raise or lower the signal. A digest of the protocol: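 Read-out: fluorescence of 6-FAM-labelled reporter cDNA fragments resolved by capillary electrophoresis. Transiently transfected HepG2 cells were dosed for 24 h; activity fitted in both directions relative to DMSO controls.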

Experiment [12] in a line: ATG_GATA_CIS: Attagene CIS-FACTORIAL HepG2 Assay for human GATA Binding Protein (AID 2282944). Conditions: HepG2 GATA cis-element reporter, Attagene multiplex mRNA; actives raise or lower the signal. The essentials:
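HepG2 cells transiently transfected with multiplexed cis-element reporter units measure endogenous GATA activity; after 24 h compound exposure, reporter mRNA quantified by RT-PCR and capillary electrophoresis. Changes fitted in both directions vs DMSO.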

Experiment [13] in a line: ATG_GLI_CIS: Attagene CIS-FACTORIAL HepG2 Assay for human Zinc Finger Protein GLI1 (AID 2282945). Conditions: HepG2, Attagene cis-factorial reporter mRNA, GLI element; actives raise or lower the signal. The essentials: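 Transiently transfected HepG2 cells report endogenous transcription factor activity via cis-element-driven reporter units. After 24 h compound exposure, reporter mRNA was measured by RT-PCR with capillary electrophoresis; bidirectional fitting against DMSO baseline.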

Experiment [14] concerns the target Bile acid receptor (Homo sapiens) (UniProt Q96RI1). The experiment can be described thus: ATG_IR1_CIS: Attagene CIS-FACTORIAL HepG2 Assay for human Nuclear Receptor Subfamily 1 Group H Member 4 (NR1H4), IR1 submotif (AID 2282946). As to conditions: IR1 reporter transcription, actives raise or lower the signal. A digest of the protocol: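 HepG2 cells transiently transfected with multiple cis-promoter-driven reporter units to measure endogenous transcription factor activity; 24 h exposure. Reporter mRNA read by RT-PCR, FAM labelling, HpaI digestion and capillary electrophoresis. Bidirectional fit versus DMSO.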

Experiment [15] concerns the target CCAAT/enhancer-binding protein beta (Homo sapiens) (UniProt P17676). Briefly: ATG_C_EBP_CIS: Attagene CIS-FACTORIAL HepG2 Assay for human CCAAT/Enhancer Binding Protein (C/EBP) beta (AID 2282927). Conditions: HepG2 Attagene cis-factorial transcription factor reporter; actives raise or lower the signal. The essentials: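 Transiently transfected HepG2 (MRTU library, endogenous TF-driven promoters); 24 h dosing; total RNA → oligo(dT) RT → PCR → 6-FAM primer extension → HpaI digest → CE; fit bidirectionally vs DMSO.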

Experiment [16] can be described thus: ATG_DR4_LXR_CIS: Attagene CIS-FACTORIAL HepG2 Assay for human Liver X Receptor (LXR), DR4 submotif (AID 2282929). As to conditions: HepG2 Attagene DR4 cis-reporter, mRNA transcription; actives raise or lower the signal. A digest of the protocol: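 Cells were transfected with multiple reporter transcription units, exposed to chemicals for 24 hours, then lysed for RNA. Reporter mRNA induction was measured by RT-PCR with capillary electrophoresis detection and fitted in both directions relative to DMSO.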

Experiment [17] is described as follows: ATG_M_61_CIS: Attagene CIS-FACTORIAL HepG2 Assay for M61 Transcription Factor (Internal Marker) (AID 2282937). As to conditions: HepG2 Attagene CIS-FACTORIAL M61 internal marker reporter; actives raise or lower the signal. A digest of the protocol: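 Cells were transfected with reporter units under cis-regulatory promoters, treated with chemicals for 24 h, then lysed for RNA. Reporter transcripts were quantified by RT-PCR and capillary electrophoresis, and activity was fitted bidirectionally against DMSO.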

Experiment [18] can be described thus: ATG_EGR_CIS: Attagene CIS-FACTORIAL HepG2 Assay for human Early Growth Response 1 (EGR1) (AID 2282938). As to conditions: HepG2 Attagene CIS-FACTORIAL EGR reporter mRNA; actives raise or lower the signal. The essentials: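 Endogenous TF activity in HepG2 liver cells was gauged through cis-promoter reporter constructs transiently transfected. After 24 h dosing, reporter mRNA was quantified by RT-PCR and capillary electrophoresis, and curves fitted in both directions versus DMSO.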

Experiment [19] in a line: ATG_M_19_CIS: Attagene CIS-FACTORIAL HepG2 Assay for M19 Transcription Factor (Internal Marker) (AID 2282939). Conditions: HepG2 Attagene CIS-FACTORIAL M19 internal marker reporter; actives raise or lower the signal. The essentials: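 HepG2 cells transiently transfected with cis-regulated multiplexed reporter units, dosed 24 h. Reporter mRNA quantified by RT-PCR and capillary electrophoresis; internal background marker fitted bidirectionally versus DMSO.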

Sequence of Bile acid receptor (Homo sapiens) (Q96RI1 whole entry, looked up): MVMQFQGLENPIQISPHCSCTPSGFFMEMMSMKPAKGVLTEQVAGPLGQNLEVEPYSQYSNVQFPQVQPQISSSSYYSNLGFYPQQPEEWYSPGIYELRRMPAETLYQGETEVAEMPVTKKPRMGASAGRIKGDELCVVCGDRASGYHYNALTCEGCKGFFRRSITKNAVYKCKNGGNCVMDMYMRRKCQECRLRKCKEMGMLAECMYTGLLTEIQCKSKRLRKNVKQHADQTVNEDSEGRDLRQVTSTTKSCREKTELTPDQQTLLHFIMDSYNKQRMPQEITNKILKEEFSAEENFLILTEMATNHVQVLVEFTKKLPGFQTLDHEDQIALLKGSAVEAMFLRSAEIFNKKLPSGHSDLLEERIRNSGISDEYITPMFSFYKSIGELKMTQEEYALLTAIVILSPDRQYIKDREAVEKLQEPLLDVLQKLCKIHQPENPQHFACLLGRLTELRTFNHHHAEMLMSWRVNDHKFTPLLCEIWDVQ
Sequence of Retinoic acid receptor alpha (Homo sapiens) (P10276 whole entry, looked up): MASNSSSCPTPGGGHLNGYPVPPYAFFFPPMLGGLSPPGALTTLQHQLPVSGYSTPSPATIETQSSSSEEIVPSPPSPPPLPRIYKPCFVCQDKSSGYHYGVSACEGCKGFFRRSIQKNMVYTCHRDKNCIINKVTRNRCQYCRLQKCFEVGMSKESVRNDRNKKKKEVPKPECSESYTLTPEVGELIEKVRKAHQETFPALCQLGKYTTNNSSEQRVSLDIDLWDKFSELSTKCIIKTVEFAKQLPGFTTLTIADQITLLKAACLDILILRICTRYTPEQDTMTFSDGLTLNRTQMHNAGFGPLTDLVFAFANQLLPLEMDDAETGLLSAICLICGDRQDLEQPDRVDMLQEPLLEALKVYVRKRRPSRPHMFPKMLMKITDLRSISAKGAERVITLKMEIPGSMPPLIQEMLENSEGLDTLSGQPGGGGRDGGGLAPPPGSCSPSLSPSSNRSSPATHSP
Sequence of Transcription factor E2F1 (Homo sapiens) (Q01094 whole entry, looked up): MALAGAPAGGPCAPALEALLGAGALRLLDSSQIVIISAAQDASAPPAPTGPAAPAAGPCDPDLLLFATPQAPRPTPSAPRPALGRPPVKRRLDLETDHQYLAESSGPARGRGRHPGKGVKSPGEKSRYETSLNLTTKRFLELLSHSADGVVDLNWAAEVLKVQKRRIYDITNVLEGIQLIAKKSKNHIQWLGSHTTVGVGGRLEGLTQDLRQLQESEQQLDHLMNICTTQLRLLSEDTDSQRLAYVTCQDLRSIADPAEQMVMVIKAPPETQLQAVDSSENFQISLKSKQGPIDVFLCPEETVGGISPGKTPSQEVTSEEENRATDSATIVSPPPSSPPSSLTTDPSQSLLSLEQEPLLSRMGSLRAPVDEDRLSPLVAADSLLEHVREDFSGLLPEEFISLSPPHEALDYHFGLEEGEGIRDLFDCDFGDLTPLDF
Sequence of CCAAT/enhancer-binding protein beta (Homo sapiens) (P17676 whole entry, looked up): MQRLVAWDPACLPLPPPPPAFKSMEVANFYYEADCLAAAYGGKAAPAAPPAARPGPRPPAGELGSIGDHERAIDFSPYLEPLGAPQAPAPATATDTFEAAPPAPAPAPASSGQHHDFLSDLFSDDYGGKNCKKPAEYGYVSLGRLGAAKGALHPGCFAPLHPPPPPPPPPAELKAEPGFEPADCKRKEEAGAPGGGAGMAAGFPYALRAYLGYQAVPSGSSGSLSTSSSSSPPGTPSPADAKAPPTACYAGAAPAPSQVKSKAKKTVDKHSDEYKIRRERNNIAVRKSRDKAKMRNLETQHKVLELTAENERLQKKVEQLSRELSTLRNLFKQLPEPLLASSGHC
Sequence of Aryl hydrocarbon receptor (Homo sapiens) (P35869 whole entry, looked up): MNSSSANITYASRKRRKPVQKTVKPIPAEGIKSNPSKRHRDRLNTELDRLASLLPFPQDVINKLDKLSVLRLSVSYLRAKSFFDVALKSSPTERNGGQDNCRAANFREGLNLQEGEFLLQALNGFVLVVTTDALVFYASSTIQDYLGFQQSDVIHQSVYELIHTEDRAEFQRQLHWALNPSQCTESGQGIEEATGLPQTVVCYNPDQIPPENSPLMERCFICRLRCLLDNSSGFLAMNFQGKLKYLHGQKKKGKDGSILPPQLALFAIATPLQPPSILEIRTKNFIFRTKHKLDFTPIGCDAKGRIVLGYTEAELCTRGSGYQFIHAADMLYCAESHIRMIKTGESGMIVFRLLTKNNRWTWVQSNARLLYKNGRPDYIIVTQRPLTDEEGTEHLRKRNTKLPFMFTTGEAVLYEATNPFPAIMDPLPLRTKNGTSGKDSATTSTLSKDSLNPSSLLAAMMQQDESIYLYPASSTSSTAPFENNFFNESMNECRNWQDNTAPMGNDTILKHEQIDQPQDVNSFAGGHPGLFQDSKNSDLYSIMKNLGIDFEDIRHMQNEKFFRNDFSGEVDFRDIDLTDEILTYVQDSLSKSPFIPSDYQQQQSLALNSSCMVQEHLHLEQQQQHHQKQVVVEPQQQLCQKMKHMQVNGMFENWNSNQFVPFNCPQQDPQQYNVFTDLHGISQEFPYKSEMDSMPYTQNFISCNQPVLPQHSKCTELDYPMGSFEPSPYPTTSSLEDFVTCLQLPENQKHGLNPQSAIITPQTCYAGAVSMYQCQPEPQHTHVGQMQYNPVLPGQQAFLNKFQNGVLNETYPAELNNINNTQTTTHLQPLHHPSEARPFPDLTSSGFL
Sequence of Hepatocyte nuclear factor 3-beta (Homo sapiens) (Q9Y261 whole entry, looked up): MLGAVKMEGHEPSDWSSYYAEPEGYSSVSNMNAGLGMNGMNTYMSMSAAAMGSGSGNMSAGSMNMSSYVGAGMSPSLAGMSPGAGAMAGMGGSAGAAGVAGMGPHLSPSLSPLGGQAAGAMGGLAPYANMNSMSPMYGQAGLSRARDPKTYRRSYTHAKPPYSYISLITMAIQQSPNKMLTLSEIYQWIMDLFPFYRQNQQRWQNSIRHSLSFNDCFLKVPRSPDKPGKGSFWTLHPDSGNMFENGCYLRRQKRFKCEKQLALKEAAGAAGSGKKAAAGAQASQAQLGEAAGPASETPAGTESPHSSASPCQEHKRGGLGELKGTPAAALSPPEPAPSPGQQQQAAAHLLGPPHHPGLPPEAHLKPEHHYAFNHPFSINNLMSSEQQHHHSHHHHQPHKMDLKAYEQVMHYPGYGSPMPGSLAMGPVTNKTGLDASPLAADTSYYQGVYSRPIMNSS

With `O=C(O)CCCCCCCCC(=O)O`, the outcome in experiment [1], in [2], in [3], in experiment [4], in [5] and in experiment [6] was inactive. The compound was called inactive in experiment [7], in [8], in [9], in experiment [10], in experiment [11] and in experiment [12]. Moreover, the outcome in experiment [13] and in experiment [14] was inactive.
Turning to `CCc1cc(C(C)(C)C)c(O)c(C(C)(C)C)c1`, the outcome in [15], in [2], in experiment [4], in experiment [5], in experiment [7] and in experiment [17] was inactive. Further, the result in experiment [18], in [19], in experiment [9], in [10], in experiment [11] and in experiment [12] was inactive. In experiment [14], the compound was classed as inactive. For the same compound, the AC50 in experiment [1] is 53.9 µM (active); in experiment [16] it was 23.2 µM (active); in experiment [3] it was 63.7 µM (active); in experiment [8] it was 24.4 µM (active).
For the compound `OCCCCC(O)CO` (stereo not given), the outcome in [15], in experiment [1], in [2], in [3], in [4] and in experiment [5] was inactive. In addition, the outcome in experiment [6], in experiment [7], in experiment [8], in [17], in [19] and in experiment [10] was inactive. In addition, the call in experiment [11], in experiment [12], in experiment [13] and in [14] was inactive.
For the compound `CC=CC=CCOC(=O)C(C)C`, the result in [15], in [1], in experiment [2], in [4], in experiment [5] and in experiment [6] was inactive. The result in [7], in [8], in [17], in [19], in experiment [9] and in experiment [10] was inactive. Besides, the compound was classed as inactive in experiment [12], in experiment [13] and in [14]. The figures for the AC50 in [16] and in experiment [3] were 130 µM (active) and 100 µM (active), respectively.
`CCCC(C)C(O)CC` (stereo not given): the result in [15], in [1], in experiment [16], in [2], in [3] and in experiment [5] was inactive. Besides, the result in experiment [6], in experiment [7], in [8], in experiment [17], in experiment [18] and in experiment [9] was inactive. The result in [10], in [12], in experiment [13] and in experiment [14] was inactive.

One may read the AC50 as the concentration giving half of the maximal activity seen.
